According to PubChem BioAssay (NCI):
Compounds without any hit were thinned out: in the full panel of roughly 79,000, 15% have a hit. A number with no mark means an inactive call. The source made the active and inactive calls. Cut-off read from the data, not from the text of the source: active = growth inhibition above about 70%; inactive = the rest.

Assay: NCI Yeast Anticancer Drug Screen. Data for the rad50EPP+ strain (AID 151);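 note: 0% = growth of vehicle-treated control cultures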
Conditions: S. cerevisiae rad50 mutant strain, at 1.2 µM, hits give high values
Procedure, shortened: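 Read-out is yeast growth inhibition relative to vehicle; cells used were the rad50EPP+ strain.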
With `S=C(S)NN1CCOCC1` the growth inhibition was 96% (active).
`COc1cc2c3c(cccc3c1)C(=O)N(CCN(C)C)C2=O` gave a growth inhibition of -23%.
`COC(=O)C1=C(C)NC(C)=C(C(=O)OCCCN2CCC(c3ccccc3)(c3ccccc3)CC2)C1c1cccc([N+](=O)[O-])c1` (stereo not given) gave a growth inhibition of 66%.
In the case of `c1ccc2c(c1)Oc1cccc3cccc-2c13`, the growth inhibition was 11%.
With `CN(C)CCOc1ccc2c(c1)C/C(=C/c1ncc([N+](=O)[O-])n1C)C2=O` the growth inhibition was 22%.
Work on `Cc1ccc(CCC2=CCCc3c2ccc2ccccc32)cc1` yielded a growth inhibition of -3%.
For `CNC(=O)OCc1c(COC(=O)NC)c(-c2ccc(Cl)c(Cl)c2)n2c1CCC2`, the growth inhibition was -19%.
Work on `Clc1ccccc1C1OC1c1ccccc1Cl` (stereo not given) yielded a growth inhibition of -86%.
`O=[N+]([O-])c1cc(CCl)ccc1CCl` showed a growth inhibition of 16%.
`O=C1C=CC(=O)c2c(O)c(Nc3ccc(OC(F)(F)F)cc3)c(Cl)c(O)c21` showed a growth inhibition of 2%.
`S=c1[nH]nc(Nc2ccc(Cl)cc2)s1` gave a growth inhibition of -2%.
`Cn1ccnc1Oc1ccc(Cl)cc1` showed a growth inhibition of -5%.
`BrCc1cccc2ccc3cccc(CBr)c3c12` showed a growth inhibition of -4%.
In the case of `O=C1c2ccccc2-c2nc3ccccc3nc21`, the growth inhibition was 3%.
Compound `CCCCCCCCCCCCCCCCCCNC` has a growth inhibition of 14%.
Work on `Oc1ccc(NCn2c(=S)sc3ccccc32)cc1` yielded a growth inhibition of -6%.
For `O=C1C2CC[C@@H]3C(=O)C(Cl)(Cl)[C@@H]3CCC2C1(Cl)Cl` (stereo not given in full), the growth inhibition was 8%.
With `CC[n+]1ccc2c(C)c3[nH]c4ccc(O)cc4c3c(C)c2c1` the growth inhibition was 16%.
Compound `Cc1ccc(-n2cc(-c3ccc(Cl)cc3)c(C#N)c2N)cc1` has a growth inhibition of -1%.
In the case of `CC(=O)[O][Bi]([c]1ccccc1)[c]1ccccc1`, the growth inhibition was 31%.
With `CC1=C(SCCO)C(=O)c2ccccc2C1=O` the growth inhibition was -7%.
In the case of `C/C(=N\O)C1CC2C=C(C#N)C1N(Cc1ccccc1)C2` (stereo not given), the growth inhibition was 2%.
Compound `CC(Br)C(=O)c1ccc2cc(Br)c3ccccc3c2c1` (stereo not given) has a growth inhibition of 2%.
Compound `Nc1nc(-c2cccnc2)cc(-c2cc(-c3cccnc3)nc(N)n2)n1` has a growth inhibition of -2%.
For `CC(C)=CC(=O)O[C@@H]1CC(C)(C)CC2C3=CCC4[C@]56CC[C@](O)(OC5)C(C)(C)C6CC[C@@]4(C)C3(C)CC[C@]21C(=O)O` (stereo not given in full), the growth inhibition was -9%.
`CCC(C)COC(=O)c1ccc(N=Cc2ccc(C=Nc3ccc(C(=O)OCC(C)CC)cc3)cc2)cc1` (stereo not given) gave a growth inhibition of 5%.
With `Oc1cccc2c(Cl)ccnc12` the growth inhibition was 83% (active).
In the case of `O=C(O)c1cccc(-c2c3ccc(=O)cc-3oc3cc(O)ccc23)c1`, the growth inhibition was -10%.
Work on `CN(CCc1ccccn1)c1ccc2c(c1)Cc1ccccc1-2` yielded a growth inhibition of 29%.
With `Cc1cc(S(=O)(=O)/N=C(/NN)NNc2cccc(C(F)(F)F)n2)c(S)cc1Cl` the growth inhibition was -8%.
`O=C1C2C(C(=O)N1c1ccc(OCc3ccccc3)cc1)C1c3ccccc3C2C2CCCCN21` (stereo not given) gave a growth inhibition of -1%.
Work on `Nc1ccccc1CC(O)C(=O)O` (stereo not given) yielded a growth inhibition of -2%.
With `O=C(O)C1CCCCC1c1c2ccc(=O)c(O)c-2oc2c(O)c(O)ccc12` (stereo not given) the growth inhibition was -9%.
In the case of `Cc1ccc2ccc(O)cc2c1`, the growth inhibition was -25%.
`O=C1C(=O)c2ccccc2C=C1[N+](=O)[O-]` showed a growth inhibition of -1%.
`COC(=O)c1ccc(NCC2=CC(=O)C=CC2=O)cc1O` showed a growth inhibition of 17%.
`C(CCSC1=NCCN1)CSC1=NCCN1` (tested in a mixture with another compound) gave a growth inhibition of 30%.
For `N#Cc1c(N)[nH]c2ccc(Sc3ccccc3)cc12`, the growth inhibition was 3%.
Work on `CCNc1nnc(CSc2nc(-c3ccccc3)c(-c3ccccc3)[nH]2)s1` yielded a growth inhibition of 9%.
With `CC[C@@]1(O)C(=O)OCc2c1cc1n(c2=O)Cc2cc3c(N)cccc3nc2-1` the growth inhibition was 13%.
